Shown are actives, neighbours in structure and some others; about 1.3% of the full set was active somewhere.
NPR2 activator: human GC-B receptor activators, primary screen, HEK293 GC-B cells, cGMP TR-FRET, EC30 CNP. 0% at EC30 CNP, 100% saturating CNP. activation, % at 10 µM. 370,000 tested, 0.11% active;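 active means activation at 10 µM reaching about 35% in either raw or pattern-adjusted values, limit read from the data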
ADAM17 inh: ADAM17 inhibitors, primary screen, biochemical, QFRET. 370,000 tested, 0.83% active. inhibition, % at 6.95 µM. AID 720648, 2013. recombinant ADAM17, EDANS/DABCYL FRET peptide cleavage;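 active means inhibition above the mean of compounds lying between control limits plus 3 SD, set per campaign, cut at about 8.5% in these data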;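 further: 0% = DMSO-only wells as the low control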
ADAM10 inh: human ADAM10 inhibitors, primary screen, biochemical, QFRET, HTS; recombinant ADAM10, EDANS/DABCYL FRET peptide cleavage, 3 h; inhibition, % at 7 µM; 370,000 tested, 0.62% active;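 active means inhibition above a per-campaign cutoff equal to the mean of compounds falling between control-based bounds plus 3 SD, cut at about 20% in these data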;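 further: 0% = DMSO wells while the 100% control is not disclosed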
NPR1 activator: GC-A stimulated cGMP production enhancers – HEK293 GC-A cells, cGMP TR-FRET, EC30 ANP, primary screen; 0% at EC30 ANP, 100% saturating ANP; 370,000 tested, 0.14% active; activation, % at 10 µM; in the data active means activation above about 40%
ADAM10 confirm: human ADAM10 inhibitors, confirmation, biochemical, QFRET, triplicate. shares compounds with ADAM10 inh. inhibition, % at 6.95 µM. 2,100 tested, 1% active. ADAM10 QFRET peptide cleavage, EDANS fluorescence;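 active means inhibition above about 20% chosen separately for each screening run, limit read from the data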;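 further: 0% = DMSO wells and 100% = marimastat wells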
ADAM17 counter: ADAM17 inhibitors, counter-screen for ADAM10 exosite inhibitor project, biochemical, QFRET, high throughput; 2,100 tested, 0.5% active; inhibition, % at 6.95 µM; shares compounds with ADAM10 inh; ADAM17 QFRET peptide cleavage, EDANS fluorescence;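 active means mean triplicate inhibition above the solvent-only control wells' mean plus 3 SD, cut at about 12% in these data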;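 further: 0% = DMSO wells and 100% = marimastat wells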
ADAM10 ctr: ADAM10 inhibitors, counter-screen for ADAM17 exosite inhibitor project, biochemical, FRET, human ADAM10 | inhibition, % at 6.95 µM | shares compounds with ADAM17 inh | recombinant ADAM10, EDANS/DABCYL FRET peptide cleavage, 3 h | 2,900 tested, 47% active | AID 743256, 2014;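 active means mean inhibition over the triplicate runs exceeds the activity threshold set in the earlier primary screen, cut at about 20% in these data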;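 further: 0% = DMSO wells and 100% = marimastat wells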
ADAM17 confirm: ADAM17 inhibitors, hit retest, confirmation, biochemical, QFRET peptide cleavage | inhibition, % at 6.95 µM | recombinant ADAM17, EDANS/DABCYL QFRET peptide cleavage | AID 743257, 2014 | 2,900 tested, 65% active | shares compounds with ADAM17 inh;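 active means mean inhibition across replicates above the hit cutoff set in the primary screen, cut at about 8.5% in these data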;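 further: 0% = DMSO wells and 100% = marimastat wells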
The depositor's hits bear a star; . = no result shown.

SMILES	NPR2 activator	ADAM17 inh	ADAM10 inh	NPR1 activator	ADAM10 confirm	ADAM17 counter	ADAM10 ctr	ADAM17 confirm
Cc1ccc(/C=N/NC(=O)CSc2nnc(-c3ccc(Cl)cc3)n2-c2ccc(Cl)cc2)o1	-15.7	-0.4	4.0	-22.3	.	.	.	.
Nc1nc(Nc2ccccc2)nc(NCc2ccco2)c1[N+](=O)[O-]	11.2	9.7*	21.5*	47.0*	2.2	0.8	35.7*	19.4*
COC(=O)CCCn1cc(CN2CC(N3CCN(C4CCN(C)CC4)CC3)CS2(=O)=O)nn1 (centres undefined)	1.3	-4.2	-10.1	2.6	.	.	.	.
CC(C)Cc1nc(SCC(=O)NCC2CCCO2)c2c(=O)n(C)c(=O)n(C)c2n1 (centres undefined)	-1.5	-3.1	-5.6	5.5	.	.	.	.
CCC[C@H]1[C@@H](NC(=O)C2CCCCC2)CC[C@@]23CCCN2C(=O)CCC[C@@H]13	-4.4	-2.4	-6.9	0.9	.	.	.	.
COc1ccc(NC(=O)COC(=O)CCCOc2ccc(Cl)cc2Cl)cc1	0.1	10.0*	23.8*	14.6	7.1	2.3	19.3	8.0
COc1ccc(NC(=O)CC(Cc2ccccc2)C(=O)O)cc1 (centres undefined)	0.6	-0.4	0.2	-0.4	.	.	.	.
CC(C(=O)Nc1ccccc1Br)c1ccc([N+](=O)[O-])cc1 (centres undefined)	-3.7	1.9	6.9	-1.9	.	.	.	.
Fc1cccc(Cl)c1CSc1nnc(CNc2ccccc2)o1	10.3	13.7*	24.3*	0.8	-0.2	0.0	11.6	7.4
CC(=O)c1ccc(NC(=S)Nc2ccc(Br)c(Cl)c2)cc1	-4.5	-1.3	-1.0	7.1	.	.	.	.
C=CCc1cccc(CNc2nc3ccccc3n2CCC)c1O	-8.9	14.0*	34.7*	-13.8	6.4	1.5	41.5*	23.4*
CN(C)c1ccc(C(CNS(=O)(=O)c2ccc(F)c(F)c2)c2c[nH]c3ccccc23)cc1 (centres undefined)	3.0	13.7*	40.0*	-9.4	13.1	4.2	54.5*	31.2*
COc1cccc(C=NN(C)c2c([N+](=O)[O-])cc(C(F)(F)F)cc2[N+](=O)[O-])c1O	3.6	11.8*	23.7*	-0.3	3.1	1.7	26.7*	15.9*
Cc1cccc(-c2noc(Cc3ccc(Cl)cc3)n2)c1	-5.9	2.2	20.3*	0.9	3.9	0.7	.	.
C=C[C@H]1C(C(=O)OCC)=CC[C@@H](c2ccccc2)N1S(=O)(=O)c1ccc(C)cc1	-3.5	13.5*	28.4*	0.5	3.5	1.4	15.7	6.5
CN(C)S(=O)(=O)c1cccc(NC(=O)COC(=O)c2cccc(S(=O)(=O)N3CCc4ccccc4C3)c2)c1	0.9	10.8*	23.3*	-0.1	7.5	1.6	15.5	12.1*
COC(=O)c1cccc(NC(=O)Nc2ccc(Cl)cc2Cl)c1	-3.9	7.9	10.6	-0.4	.	.	.	.
Cc1ccc(C)c(S(=O)(=O)N2CCC(c3nc4c(nnn4Cc4ccc5c(c4)OCCO5)c(=O)[nH]3)CC2)c1	-9.6	5.0	23.8*	-0.5	11.4	3.1	.	.
C[C@@H]1CN([C@H](C)CO)C(=O)c2c(c3ccccc3n2C)-c2ccccc2CO[C@@H]1CN(C)C(=O)Nc1ccc2c(c1)OCO2	2.6	13.8*	21.5*	1.6	3.7	1.1	19.9*	9.5*
CSCCC(C(=O)Nc1c(C)cccc1C)N(Cc1ccccc1)Cc1ccccc1 (centres undefined)	-16.1	3.8	1.7	-12.5	.	.	.	.
CC(C)Oc1ccc(C(=O)NC2(C(F)(F)F)NC(=O)N(CCCc3ccccc3)C2=O)cc1 (centres undefined)	2.0	10.3*	25.3*	-0.6	5.1	1.0	31.4*	17.7*
O=C(NC1CC1)c1cccc(S(=O)(=O)Nc2ccccc2F)c1	-1.5	-1.0	-3.4	2.5	.	.	.	.
COc1ccc(-c2cc(C#N)nc(Oc3ccc(Cl)cc3)n2)cc1	-2.4	-7.9	-47.9	4.5	.	.	.	.
COc1ccc([N+](=O)[O-])cc1-c1[nH]c(-c2ccc(C(=O)O)cc2)nc1-c1ccccc1	1.7	-0.5	2.3	5.2	.	.	.	.
O=C(Cn1c(=O)n2ncnc2c2c3c(sc21)CCCC3)c1ccccc1	4.6	-1.3	12.8	13.7	.	.	.	.
SMILES	NPR2 activator	ADAM17 inh	ADAM10 inh	NPR1 activator	ADAM10 confirm	ADAM17 counter	ADAM10 ctr	ADAM17 confirm
CCCOC(=O)c1ccc(O)cc1	3.0	-1.8	-14.3	3.6	.	.	.	.
Cc1ccccc1NC(=S)NNc1ncc(C(F)(F)F)cc1Cl	3.9	2.2	8.4	-4.9	.	.	.	.
COC(=O)[C@]12C[C@H](CC(=O)N3CCCCC3)C(=O)N(Cc3ccc4c(c3)OCO4)C1=C[C@H](C(C)C)O[C@@H]2C1CC1	-10.6	1.5	8.6	-8.1	.	.	.	.
COc1ccc(-c2nnc(SCC(=O)c3ccc(O)cc3O)o2)cc1	-3.1	-3.8	-2.8	3.2	.	.	.	.
COc1ccc([N+](=O)[O-])cc1NC(=S)NC(NC(=O)C(c1ccccc1)c1ccccc1)C(Cl)(Cl)Cl (centres undefined)	-4.5	19.2*	32.1*	1.2	9.1	2.9	29.1*	13.9*
Cc1nc2ccc(NC(=O)c3ccc(S(=O)(=O)N(C)c4ccccc4)cc3)cc2s1	5.1	16.1*	29.2*	1.1	6.2	1.6	18.5	12.7*
O=C(COC(=O)c1ccccc1C(=O)OCC(=O)NCCc1c[nH]c2ccccc12)NCCc1c[nH]c2ccccc12	-2.7	9.1*	24.8*	-4.8	7.2	2.1	27.6*	10.9*
O=C(Nc1ccccc1)OCCNC(=O)c1cccc(Br)c1	-1.9	0.2	9.4	-3.5	.	.	.	.
Oc1ccc(C[C@H]2CN([C@@H](Cc3cccc(O)c3)CN3CCC[C@@H]3CN3C(=S)NC[C@@H]3Cc3ccccc3)C(=S)N2CC2CCCCC2)cc1	-0.6	14.3*	30.9*	-2.2	8.8	2.5	49.1*	22.6*
